# The list is not random: actives were taken first. Their share in the collection is about 3.8%.
# NTR1 ag – agonists of human NTR1, primary screen, imaging, U2OS cells, beta-arrestin-GFP, high content | actives 0.17% (n = 330,000) | NTR1-U2OS beta-arrestin-GFP spot imaging, agonist mode | activation, % at 20 µM;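 active means activation at or above 40% of the spot to cytoplasm intensity ratio, with at least 20 cells analyzed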
# Target sequence (P30989 whole entry, looked up): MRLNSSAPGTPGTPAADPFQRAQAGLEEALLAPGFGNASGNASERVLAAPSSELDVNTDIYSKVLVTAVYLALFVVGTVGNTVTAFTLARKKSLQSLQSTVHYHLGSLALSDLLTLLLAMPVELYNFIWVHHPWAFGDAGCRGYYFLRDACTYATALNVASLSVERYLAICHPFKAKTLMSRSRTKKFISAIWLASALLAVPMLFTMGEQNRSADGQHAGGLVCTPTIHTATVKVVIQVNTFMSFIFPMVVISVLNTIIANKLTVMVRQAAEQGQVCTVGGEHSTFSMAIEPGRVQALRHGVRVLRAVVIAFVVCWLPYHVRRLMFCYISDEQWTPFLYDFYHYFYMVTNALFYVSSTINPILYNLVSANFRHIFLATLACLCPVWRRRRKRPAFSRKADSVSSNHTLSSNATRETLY
# Beta apoptosis – inhibitors of cytokine-induced beta cell apoptosis, primary screen, luminescence | INS-1E cytokine-induced death, ATP luminescence, 48 h; percent of positive-control rescue, neutral wells zero | actives 0.8% (n = 300,000) | protection from apoptosis, % (concentration not given with the values);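 active means Every replicate reaches about 75%, or at least half do and their mean reaches it too, limit read from the data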;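 further: higher means more ATP so stronger rescue from cytokine killing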
# Mdm2 MdmX PPI – inhibitors of human Mdm2-MdmX association, primary screen, cell-based, luminescence, split luciferase, SaOS-2, uHTS | Protein Mdm4 (Homo sapiens) + E3 ubiquitin-protein ligase Mdm2 (Homo sapiens), … | SaOS-2 split-luciferase Mdm2/MdmX complementation | inhibition, % at 8 µM | actives 3% (n = 330,000);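 active means inhibition of at least 50% at 8 µM in the primary screen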
# Bfl-1 A1 inh – caspase 3/7 activation in MEF A1-2A-BIM cells, primary screen, A1 inhibitor project, cell-based, luminescence, HTS | Caspase-Glo 3/7 luminescence, 3 h; percent of clofoctol response, vehicle zero | caspase activation, % (no concentration beside the values) | actives 0.066% (n = 330,000);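 active means over half of replicate activation scores above 10%, or exactly half above 10 with the replicate mean above 10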
# 697 NFkB inh – inhibitors of PMA/ionomycin-induced NF-kB reporter, 697 cells, primary screen, B-cell NF-kB inhibitor project, cell-based, luminescence, uHTS | 697 B-cell NF-kB luciferase reporter, 16 h | inhibition, % at 4 µM | actives 0.33% (n = 330,000); in the data active means inhibition above about 35%
# Jurkat NFkB inh – inhibitors of induced NF-kB luciferase reporter, primary screen, TCR NF-kB activation inhibitor project, cell-based, luminescence, uHTS; Jurkat, PMA/ionomycin-induced NF-kB luciferase reporter; inhibition, % at 4 µM; actives 0.53% (n = 330,000); in the data active means inhibition above about 50%
# Mdm2-MdmX conf – Mdm2-MdmX complex disruptors, retested hits, confirmation, luminescence, single concentration | shares compounds with Mdm2 MdmX PPI | Mdm2-MdmX binding, luminescent assay | inhibition, % at 8 µM | actives 55% (n = 10,000) | AID 489028, 2010; in the data active means inhibition above about 40%
# Full FLuc ctr – full-length luciferase signal inhibition, confirmation, counter-screen for Mdm2/MdmX interaction inhibitor project, cell-based, single concentration, SaOS-2 | shares compounds with Mdm2 MdmX PPI | SaOS-2 full-length luciferase counterscreen, luminescence | inhibition, % at 8 µM | actives 77% (n = 6,200);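 active means mean inhibition at 8 µM reaching about 37%, which flags the compound as non-specific, limit read from the data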;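 further: p53-null SaOS-2 cells with luciferase driven by a doxycycline-inducible promoter; compound on cells about two nights before reading with doxycycline added after day one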
# Hits are given with their value; i = inactive; nt = no result shown.
SMILES,NTR1 ag,Beta apoptosis,Mdm2 MdmX PPI,Bfl-1 A1 inh,697 NFkB inh,Jurkat NFkB inh,Mdm2-MdmX conf,Full FLuc ctr
COc1ccc(-c2cc(C(=O)N(C)Cc3ccccc3F)c3ccccc3n2)cc1OC,i,i,70,i,i,i,i,105
Cc1ccc(OCC(=O)NCc2ccc3c(c2)OCO3)c([N+](=O)[O-])n1,i,i,i,i,i,i,nt,nt
COC(=O)C1=C(C)N(c2ccc(Cl)c(Cl)c2)C(=O)C1,i,i,97,i,i,i,i,nt
CC(C)[C@@]1(c2ccc(Cl)cc2)ON(c2ccccc2C(F)(F)F)C1=O,i,i,75.0,i,i,i,43.8,49.6
Cc1ccccc1-c1nc(C#N)c(N2CCCCC2)o1,i,i,i,i,i,i,nt,nt
CCC(=O)N1CCc2cc(S(=O)(=O)NCCC(=O)N3CCN(c4cccc(C)c4)C(C)C3)ccc21 (centres undefined),i,i,i,i,i,i,nt,nt
COc1ccc2[nH]c(=O)c(CN(c3ccccc3)S(=O)(=O)c3ccccc3)cc2c1,i,i,i,i,i,i,nt,nt
Cc1ccc(CSc2[nH]c(=O)ncc2C)cc1,i,i,i,i,i,i,nt,nt
COc1cc2nc(SCC(=O)NCc3ccco3)n(Cc3ccc(Cl)cc3)c(=O)c2cc1OC,i,i,77.7,i,i,i,i,nt
COc1ccc(-c2c/c(=N\c3nc(-c4ccccc4)c(C)s3)c3ccccc3o2)cc1O,i,i,84,i,i,i,57,95
CCOC(=O)c1ccc(NC(=S)N(CCN(C)C)Cc2cccs2)cc1,i,i,75.8,i,i,i,46.3,60.6
COc1ccccc1-c1cc(C(=O)NC2CCCC2)no1,i,i,i,i,i,i,nt,nt
N#Cc1cn(-c2cccc(C(F)(F)F)c2)c(=O)[nH]c1=O,i,i,i,i,i,i,nt,nt
CCOC(=O)c1nnc(-c2ccc(C)cc2)nc1Oc1ccccc1Cl,i,i,51,i,i,i,i,nt
COc1ccc(S(=O)(=O)n2nc(-c3ccc(Cl)cc3)cc2N)cc1,i,i,51,i,i,i,52,59
CCOc1ccc(C(=O)CCC(=O)N2CCN(S(=O)(=O)c3cccc(F)c3)CC2)cc1,i,i,i,i,i,i,nt,nt
O=C(Cn1c2ccccc2c(=O)c2ccccc21)N/N=C/c1cc([N+](=O)[O-])ccc1N1CCCCCC1,i,i,97.4,i,i,i,i,nt
CCN(CC(=O)Nc1ccc2c(c1)OCCO2)C(=O)/C=C/c1ccccc1,i,i,i,i,i,i,nt,nt
CCc1ccc(C(=O)COC(=O)CNC(=O)C2CCCCC2)cc1,i,nt,i,nt,i,i,nt,nt
CCOC(=O)C1=CN(Cc2ccco2)S(=O)(=O)NC1c1ccc(C(F)(F)F)cc1 (centres undefined),i,nt,i,nt,i,nt,nt,nt
Cc1ccc(C)c(C(=O)c2ccccc2NC(=O)c2ccccn2)c1,i,i,57.2,i,i,i,57.8,72.5
O=C(NCCN1CCN(C(=O)c2cccc(OC(F)F)c2)CC1)c1cccc(OC(F)F)c1,i,i,i,i,i,i,nt,nt
C/C(=N\NC(=O)c1ccccc1OCc1ccc(F)cc1)c1ccccn1,i,94,93,i,i,i,53,45

# Screening results as filed in PubChem.
